Calls of active or inactive are those of the source.

In PubChem BioAssay one finds composite z-score and z-score data, which are given here for 35 compounds.

The test system of the first assay is PRMT1 (protein arginine N-methyltransferase 1). As to the kind of experiment: PRMT1 binders on small-molecule microarrays, primary screen, biochemical, small-molecule microarray, 635 nm fluorescence (AID 1088).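 Note: binding of Prmt1 protein to compounds spotted on small-molecule microarray slides.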 The conditions noted are these: small-molecule microarray binding, higher = more signal.
As for `COCCOC(=O)N1C(=O)[C@@]2(c3cc(C#CC4(O)CCCCCC4)ccc31)[C@H](C(N)=O)[C@H]1C(=O)O[C@H](c3ccccc3)[C@H](c3ccccc3)N1[C@@H]2c1ccc(OCCO)cc1`, the composite z-score was determined as 1.54. On the same count and under the same terms, under `CC(C)C[C@@H]1NC(=O)[C@@H]2C[C@H](C(=O)NCCCCCNC(=O)CS)[C@H](c3ccc(O)cc3)N2C1=O` stands 1.16; under `Cc1ccc(S(=O)(=O)N2[C@@H](c3ccccc3)C(C(=O)O)=CC[C@H]2c2ccc(F)cc2)cc1`, 1.26.

On to `CCCCCN1CC=CC23O[C@@H]4/C=C\CCCOC(=O)C4[C@H]2C(=O)N(CCO)[C@@H]3C1=O` (stereo partly specified), for which the composite z-score is -0.0525. Regarding `C=C(C(=O)CC[C@@H](OC(=O)c1cccnc1)c1cccc(OCCO)c1)C(C)C`, the composite z-score came out at 0.271. Regarding `O=C1C2C=CC(C(O)C3CC=CCC3)N(Nc3ccc([N+](=O)[O-])cc3)C2C(=O)N1c1ccccc1` (stereo unspecified), the composite z-score amounted to 1.41. `CCCCC(=C=CC[C@@H](O)c1ccccc1OCCO)C[C@@H](O)c1ccccn1` showed a composite z-score of 1.35. In turn, `COC(=O)[C@]1(Cc2ccccc2CN=[N+]=[N-])N=C(c2ccc(OCCCO)cc2)O[C@@H]1c1ccccc1N=[N+]=[N-]` had a composite z-score of 0.907. Compound `COCCOC(=O)N1C(=O)[C@@]2(c3cc(C#CC4=CCCCC4)ccc31)[C@H](c1ccc(O)cc1)N1[C@H](c3ccccc3)[C@H](c3ccccc3)OC(=O)[C@H]1[C@@H]2C(=O)N1CCc2cc(OC)c(OC)cc2C1` registered a composite z-score of 1.15.

As to `O=C(c1ccccc1)N1Cc2ccccc2C[C@@]2(N=C(c3ccc(OCCCO)cc3)O[C@H]2c2ccccc2)C1=O`, the composite z-score stood at 1.54. As for `C=CC[C@]1(C(=O)NCCN2CCOCC2)N=C(c2ccc(OCCCO)cc2)O[C@H]1c1ccccc1`, the composite z-score came out at 1.17.

Test system in the next assay: not listed separately
Kind of assay: yeast growth modulation, basal conditions, primary screen, YJM789 clinical isolate, OD600, 24 h (AID 1089).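 Note: growth of clinical yeast isolate S. cerevisiae YJM 789 seeded 1000 cells per well; test concentration not given here.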 The conditions noted are these: S. cerevisiae YJM789 growth, higher = more signal, called active from +8 up or from −8 down.
Take `COC(=O)C(CC#Cc1ccc2c(c1)[C@]1(C(=O)N2)[C@H](c2ccccc2OCCO)N2[C@H](c3ccccc3)[C@H](c3ccccc3)OC(=O)[C@H]2[C@@H]1C(=O)N1CCN(c2ncccn2)CC1)C(=O)OC`: the z-score is 2.61 (inactive).

`COC(=O)[C@@]1(Cc2ccc(F)cc2)[C@H]2c3cc(C(=O)N(C)C)n(Cc4ccc(C(F)(F)F)nc4)c3C[C@H]2CN1C(=O)c1ccccc1`: the z-score is 0.538 (inactive). The same measure, in the same setting: then `COCCCNC(=O)[C@]1(Cc2ccccc2CN=[N+]=[N-])N=C(c2ccc(OCCCO)cc2)O[C@@H]1c1ccccc1N=[N+]=[N-]`, with -0.499 (inactive); and `[N-]=[N+]=Nc1ccccc1C[C@]1(C(N)=O)COC(c2ccc(OCCCO)cc2)=N1`, with -0.684 (inactive); and `COc1cc(Cc2cc3c(c(-c4ccccc4)n2)[Si](C(C)C)(C(C)C)OC3)cc(OC)c1OC`, with 0.208 (inactive). In the case of `COC(=O)C[C@H]1O[C@]2(C(=O)N(C)c3ccccc32)[C@@H](C)[C@@H]1[Si](C)(C)c1ccccc1`, the z-score was -4.03 (inactive). The same measure, in the same setting: under `C=CC[C@H](O)c1ccc(O)c(F)c1` stands -0.63 (inactive); under `COc1ccc(CCNC(=O)[C@@H]2c3ccccc3C(=O)N(C(C)C)[C@H]2c2ccc(CO)cc2)cc1`, 0.342 (inactive). As for `COC(=O)[C@@]1(Cc2ccc(F)cc2)[C@H]2c3cc(C(=O)N(C)C)n(CCF)c3C[C@H]2CN1C(=O)c1ccccc1`, the z-score was -2.02 (inactive). The same measure, in the same setting: under `Cc1ccc(N2C(=O)c3ccccc3[C@@H](C(=O)NCCN3CCOCC3)[C@@H]2c2ccc(CO)cc2)nc1` stands 0.333 (inactive). The same measure, in the same setting: then `O=C/C=C/c1ccc(-c2ccccc2)cc1`, with -25.4 (active); and `CC[C@@H](O[Si](C#C[Si](C(C)C)(C(C)C)C(C)C)(C(C)C)C(C)C)c1cn([C@H](C)c2ccccc2)nn1`, with 0.685 (inactive).

Take `CCOC(=O)C1=CCC(c2cccn2C(=O)OC(C)(C)C)N(S(=O)(=O)c2ccc(C)cc2)C1` (stereo unspecified): the z-score was -0.0556 (inactive). For `CC[C@@H]1C=C(C(=O)O)[C@H](c2cccc(Cl)c2)N1S(=O)(=O)c1ccc(C)cc1`, the z-score is -0.848 (inactive). Same read-out and setting: then `O=C1O[C@H](c2ccccc2)[C@H](c2ccccc2)N2[C@H]1[C@@H](C(=O)O)[C@]1(C(=O)Nc3ccccc31)[C@H]2c1ccc(OCCO)cc1`, with -0.0404 (inactive); and `COc1ccc(NN2C(C(O)c3ccc(F)cc3)C=CC3C(=O)N(C4CCCCC4)C(=O)C32)cc1` (stereo unspecified), with 0.0646 (inactive); and `C=CCNC(=O)[C@@H]1[C@H]2C(=O)O[C@H](c3ccccc3)[C@H](c3ccccc3)N2[C@H](c2ccc(OCCO)cc2)[C@@]12C(=O)Nc1ccc(C#CCNC(N)=O)cc12`, with 0.696 (inactive). Consider `CCCCN1CC=CC23O[C@@H]4C=CCCOC(=O)C4[C@H]2C(=O)N(CCO)[C@@H]3C1=O` (stereo partly specified), for which the z-score was -0.207 (inactive). `CN1C(=O)C2C=CC(C(O)c3ccc([N+](=O)[O-])cc3)N(Nc3ccccc3)C2C1=O` (stereo unspecified): the z-score is 0.439 (inactive). On to `CC(C)[Si]1(C(C)C)OCc2cc(-c3ccc(-c4ccc(Cl)c(Cl)c4)o3)nc(-c3ccc(Oc4ccccc4)cc3)c21`, for which the z-score is 0.797 (inactive). The same measure, in the same setting: under `C=C1C(=O)C=C2CN(C(=O)c3ccccc3)[C@@](Cc3ccc(F)cc3)(C(=O)OC)[C@@H]12` stands -23.7 (active). `CN(C)C(=O)[C@]1(CCS(=O)(=O)c2ccccc2)N=C(c2ccc(OCCCO)cc2)O[C@@H]1c1ccccc1CN=[N+]=[N-]`: the z-score is 0.106 (inactive). As to `CN1C2C=C(c3ccc(CO)cc3)C(C3C(=O)N(C(N)=O)C(=O)C32)C1C1CC1` (stereo unspecified), the z-score is -1.07 (inactive).

On to `CCCNC(=O)[C@@]1(Sc2ccc(C)cc2)CC(=O)N(Cc2cc(C(F)(F)F)cc(C(F)(F)F)c2)[C@@H]1c1ccc(CO)cc1`, for which the z-score is -0.0276 (inactive). On the same count and under the same terms, then `COCCOC(=O)N1C(=O)[C@@]2(c3cc(C#CC4(O)CCCCCC4)ccc31)[C@H](C(N)=O)[C@H]1C(=O)O[C@H](c3ccccc3)[C@H](c3ccccc3)N1[C@@H]2c1ccc(OCCO)cc1`, with 1.73 (inactive); and `CC(C)C[C@@H]1NC(=O)[C@@H]2C[C@H](C(=O)NCCCCCNC(=O)CS)[C@H](c3ccc(O)cc3)N2C1=O`, with -2.18 (inactive). For `Cc1ccc(S(=O)(=O)N2[C@@H](c3ccccc3)C(C(=O)O)=CC[C@H]2c2ccc(F)cc2)cc1`, the z-score is -0.485 (inactive). Turning to `CCCCCN1CC=CC23O[C@@H]4/C=C\CCCOC(=O)C4[C@H]2C(=O)N(CCO)[C@@H]3C1=O` (stereo partly specified), the z-score is -0.402 (inactive). On the same count and under the same terms, then `C=C(C(=O)CC[C@@H](OC(=O)c1cccnc1)c1cccc(OCCO)c1)C(C)C`, with -1.11 (inactive). For the compound `O=C1C2C=CC(C(O)C3CC=CCC3)N(Nc3ccc([N+](=O)[O-])cc3)C2C(=O)N1c1ccccc1` (stereo unspecified), the z-score is -1.09 (inactive). On the same count and under the same terms, then `CCCCC(=C=CC[C@@H](O)c1ccccc1OCCO)C[C@@H](O)c1ccccn1`, with 0.0466 (inactive). On the same count and under the same terms, then `COC(=O)[C@]1(Cc2ccccc2CN=[N+]=[N-])N=C(c2ccc(OCCCO)cc2)O[C@@H]1c1ccccc1N=[N+]=[N-]`, with -0.267 (inactive). With `COCCOC(=O)N1C(=O)[C@@]2(c3cc(C#CC4=CCCCC4)ccc31)[C@H](c1ccc(O)cc1)N1[C@H](c3ccccc3)[C@H](c3ccccc3)OC(=O)[C@H]1[C@@H]2C(=O)N1CCc2cc(OC)c(OC)cc2C1`, the z-score was 0.793 (inactive). Same read-out and setting: then `O=C(c1ccccc1)N1Cc2ccccc2C[C@@]2(N=C(c3ccc(OCCCO)cc3)O[C@H]2c2ccccc2)C1=O`, with -0.68 (inactive); and `C=CC[C@]1(C(=O)NCCN2CCOCC2)N=C(c2ccc(OCCCO)cc2)O[C@H]1c1ccccc1`, with -1.24 (inactive).
